TexasRed fluor: counter-screen for TRb-SRC2 inhibitors: fluorescence interference | 280,000 tested, 0.29% active | Potency, µM (doses to about 106 µM), for inactives: at the highest dose fluorescence change, negative = quenching | TRb/SRC2 Texas Red total fluorescence interference | AID 1479; active = well fitted curve in either direction with a large enough effect; inconclusive = small, poorly fitted or top-dose-only effect; also: potency is read from the fitted curve at half-maximal effect
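Human TRβ ligand-binding domain (0.6 uM) and Texas Red SRC2 peptide (20 nM) in Tris buffer with 1 uM T3 and 5% DMSO were incubated with pinned compound for 5 hr at ambient temperature. Total fluorescence was computed as S + 2P (555/632 nm).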
Tau fluor counter: counter-screen for tau fibril formation inhibitors. AID 1463. 280,000 tested, 0.93% active. tau K18 P301L Alexa594 fluorescence, heparin fibrillization. Potency, µM (doses to about 57.7 µM), without a hit: at the top dose activity change, negative = decrease; also: potency is read from the fitted curve at half-maximal effect; nearly all actives have a fitted effect of over 55% in size
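Human tau K18 P301L (15 uM unlabeled, 0.24 uM Alexa 594-labeled) in 100 mM sodium acetate pH 7 with 20 uM heparin, 6 hr at 37 C. ThT 30 uM added, 1 hr ambient; Alexa 594 FP and total fluorescence read at 555/632 nm.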
TRb SRC2 PPI: inhibitors of human thyroid hormone receptor beta-SRC2 interaction; Potency, µM (top dose mostly 106 µM), without a hit: at the highest dose activity change, negative = inhibition, actives largely listed as inhibitors; AID 1469; 280,000 tested, 0.065% active; TRbeta-SRC2 peptide binding, fluorescence polarization; receptor liganded with 1 µM T3;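 also: potency is read from the fitted curve at half-maximal effect; plate controls were bound peptide for no effect and peptide without receptor for full effect; nearly all actives have a fitted effect of over 50% in size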
Target sequence (P10828 whole entry, looked up): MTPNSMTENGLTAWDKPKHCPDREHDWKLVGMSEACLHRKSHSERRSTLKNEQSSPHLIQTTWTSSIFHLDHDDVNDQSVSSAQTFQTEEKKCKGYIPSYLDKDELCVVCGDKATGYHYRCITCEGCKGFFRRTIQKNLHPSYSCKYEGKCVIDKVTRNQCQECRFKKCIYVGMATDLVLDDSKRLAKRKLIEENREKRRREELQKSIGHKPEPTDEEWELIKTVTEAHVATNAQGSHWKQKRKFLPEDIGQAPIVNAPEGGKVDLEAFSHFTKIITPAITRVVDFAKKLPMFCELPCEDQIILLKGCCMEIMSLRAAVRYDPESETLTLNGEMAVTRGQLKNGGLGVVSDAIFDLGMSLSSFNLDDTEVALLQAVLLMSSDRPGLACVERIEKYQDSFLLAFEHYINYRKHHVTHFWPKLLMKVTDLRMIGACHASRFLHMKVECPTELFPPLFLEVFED
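Human TRb LBD (0.6 uM) plus Texas Red-labeled SRC2 peptide (20 nM), 1uM T3, 5% DMSO, 5 hr at ambient temperature. Decreased polarization (555/632 nm) flags inhibition; data normalized to free and bound peptide controls.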
Tau fibril FP: tau fibrillization inhibition (FP); P10636; Potency, µM (series often up to 57.7 µM), for the others: at the top dose activity, negative = inhibition, usual class: inhibitors; AID 1468; 280,000 tested, 0.39% active; K18 P301L tau heparin fibrillization, Alexa594 FP, 6 h; also: potency is read from the fitted curve at half-maximal effect; nearly all actives have a fitted effect of over 55% in size
Target sequence (P10636 561-689 P618L limits assumed): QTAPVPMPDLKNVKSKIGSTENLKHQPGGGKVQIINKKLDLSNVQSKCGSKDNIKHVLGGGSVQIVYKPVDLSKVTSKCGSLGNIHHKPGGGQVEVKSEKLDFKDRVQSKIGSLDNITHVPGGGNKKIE
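Human tau K18 […] P301L fragment, 15 uM unlabeled plus 0.24 uM Alexa 594-labeled tau (final), with compound and 20 uM heparin in 100 mM sodium acetate pH 7; 6 hr at 37 C, then Alexa 594 FP read.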
Tau ThT inhib: inhibitors of human tau fibril formation, thioflavin T binding | 270,000 tested, 2.1% active | Potency, µM (highest dose often 57.4 µM), inactives show top-dose activity, negative = inhibition, usual class: inhibitors | recombinant tau K18 P301L (four-repeat tau fragment), heparin-induced fibrillization, ThT fluorescence | P10636; also: potency is read from the fitted curve at half-maximal effect; nearly all actives have a fitted effect of over 55% in size
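K18 P301L tau (15 uM + 0.24 uM Alexa 594-tagged), heparin 20 uM, NaOAc pH 7, 6 h 37 C; ThT 30 uM, 1 h RT, ex 450/em 510 nm.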
PNC inhibitor: blocks assembly of the perinucleolar compartment. PC3M PTB-GFP, PNC prevalence imaging, 16 h; stronger effect = lower value. activity change (PNC), negative = inhibition, % at 10 µM. 140,000 tested, 3.1% active;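 active = readout at or below -70, meaning at least 70% loss of cells showing the perinucleolar compartment, a nuclear body marking cancer cells; inconclusive = readout between -30 and a set limit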;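 also: plate controls were DMSO wells for no effect and camptothecin positive control wells for full effect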
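PC3M cells stably expressing PTB-GFP, 750–1000 cells/well, treated 16 h at 37 °C with compound (23 nl of library stock), in duplicate. After paraformaldehyde fixation and Hoechst stain, imaged at 20x; PNC prevalence scored by image analysis.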
Active calls of the source: *; ? = inconclusive; . = no result given; [ ] = dose if it differs, or a comment. Only some compounds are listed: those with a hit (about 4.6% of all), similar ones and a draw of the others. Unless noted, calls follow the shape of the dose curve; as a rule, active = well fitted curve in the direction sought with a large enough effect; inconclusive = small, poorly fitted or top-dose-only effect, or another doubt; inactive = no such curve, though single readings can be large; an effect the other way counts as inactive or inconclusive. Unless noted, % is scaled to controls: 0 for no effect and ±100 for the full control effect.

SMILES	TexasRed fluor	Tau fluor counter	TRb SRC2 PPI	Tau fibril FP	Tau ThT inhib	PNC inhibitor
COc1ccc(OC)c(C(=O)COC(=O)c2c(OC)cccc2OC)c1	-0.3%	-7.4%	2.3%	-1.1%	-10.2%	-22.5
CCCCOC(=O)c1cccc(NC(=O)/C=C/c2ccccc2Cl)c1	-14.9%	?	-7.7%	10µM*	6.9%	.
O=C(Nc1ccc(OC(F)F)c(Cl)c1)Nc1ccc2c(c1)OCO2	-3.0%	5.01µM*[quencher]	-8.1%	12.8%	?	-86.7*
CCn1c(CSc2nnc(-c3ccncc3)n2C)nc2cc(C(=O)O)ccc21	44.7µM*[fluorescent]	-3.2%	39.8µM*	-8.2%	-19.6%	.
COc1ccccc1NC(=O)c1c(NCc2ccc(C)o2)sc2c1CCCCC2	0.3%	?	1.1%	?	25.1µM*	.
Cc1ccc2sc(-c3ccc(N)cc3)nc2c1	-4.4%	?	-9.4%	4.2%	4.47µM*	.
O=c1c2c3c(sc2ncn1/N=C/c1ccc([N+](=O)[O-])o1)CCCC3	0.8%	?	-2.9%	-15.4%	20µM*	29.7
CCOC(=O)CC(NS(=O)(=O)c1ccc2[nH]c3c(c2c1)CCCC3)c1ccccc1Cl (stereo not drawn)	?	?	1.2%	19.6%	-10.6%	.
Oc1ccc(Nc2nc3ccccc3nc2Nc2ccc(O)cc2)cc1	-11.4%	7.08µM*[quencher]	-4.7%	?	15.8µM*	1.2
CCOC(=O)c1nn(-c2cccc(OC)c2)c2nc(CC)c(C#N)c(=O)n12	-1.5%	1.7%	3.4%	4.0%	5.6%	-109.0*
COc1ccc(C(=O)/C=C/c2cn(CC(O)CN3CCOCC3)c3ccccc23)cc1 (stereo not drawn)	-8.6%	?	6.4%	?	10µM*	-25.2
C=C(C)CSc1cc(C)c(C#N)c2nc3ccccc3n12	-1.1%	3.3%	1.1%	1.8%	5.4%	-93.2*
COc1ccc(/C=N/NS(=O)(=O)c2ccccc2)cc1OS(=O)(=O)c1ccccc1	-2.3%	?	1.9%	-11.8%	-6.9%	-24.2
Cc1csc2nc(CNC(=O)c3cccc(C(F)(F)F)c3)cn12	0.9%	-8.5%	-6.1%	2.6%	-18.2%	21.2
O=C(O)CCC(C(=O)O)n1c(O)c(C2=c3ccccc3=NC2=O)sc1=S (stereo not drawn)	-0.6%	-7.9%	-15.0%	1.0%	?	-19.9
CCc1ccc(NC(=O)C(=O)NCC(c2cccnc2)N2CCc3ccccc3C2)cc1 (stereo not drawn)	?	?	-10.6%	-10.0%	?	.
Cc1c(C(=O)c2ccccc2)oc2ccc3ccccc3c12	4.6%	-24.4%	-1.7%	-11.4%	-20.8%	.
Clc1nnc(N/N=C/c2ccccc2)c2ccccc12	-6.8%	?	6.8%	?	?	?
COC(C[C@H]1O[C@H]1[C@H](O)[C@@H](C)OCc1ccccc1)OC	0.2%	11.2%	3.8%	2.5%	6.3%	.
C/C(=N\NC(=O)C(N)=O)c1cccc(C(F)(F)F)c1	1.0%	-10.5%	0.2%	0.0%	-10.3%	.
COc1ccc(-c2[nH]c3ccccc3c2SCCNC(=O)c2cc(OC)c(OC)c(OC)c2)cc1	-4.9%	7.08µM*[quencher]	8.8%	12.9%	?	.
CC(C)N1CCc2c(sc(NC(=S)NC(=O)c3ccccc3)c2C#N)C1	5.4%	?	1.5%	10.3%	?	?
Clc1cccc(CN2CCC(Cc3ccccc3)CC2)c1	-8.8%	12.6µM*[quencher]	-3.0%	-6.0%	17.8µM*	-11.2
CCC[n+]1c(C)sc2c(OC)ccc(OC)c21	-5.6%	-20.0%	-4.5%	31.6µM*	35.5µM*	.
COc1ccc(CCNC(=O)COC(=O)Cc2cccc3ccccc23)cc1	0.6%	6.2%	6.0%	2.4%	1.7%	-16.7
SMILES	TexasRed fluor	Tau fluor counter	TRb SRC2 PPI	Tau fibril FP	Tau ThT inhib	PNC inhibitor
Cc1ccc(S(=O)(=O)NCC2CCC(C(=O)N(C)Cc3ccccc3)CC2)cc1 (stereo not drawn)	-0.1%	-14.6%	1.3%	-9.3%	-17.6%	.
Cc1ccccc1NC(=O)CSc1nnc(Cc2ccccc2)o1	-3.8%	-1.2%	-3.4%	-0.7%	-1.3%	-100.0*
COc1ccc(Cn2cc(C(=O)c3ccc(F)cc3)c(=O)c3cc4c(cc32)OCCO4)cc1	?	-4.7%	-3.1%	-13.0%	9.5%	.
N#Cc1c(C#N)c(O)c2ccccc2c1O	-1.3%	-25.6%	3.7%	?	14.1µM*	.
Cc1ccc(CNC(=O)C(=O)NCC2OCCN2C(=O)c2cccs2)cc1 (stereo not drawn)	-10.7%	-5.0%	4.7%	-10.7%	-3.4%	77.1
COC(=O)Cn1c(C2CC(=O)N(c3c(C)cccc3C)C2)nc2ccccc21 (stereo not drawn)	1.8%	-2.0%	6.4%	-7.0%	-1.5%	.
CCn1cc2nc(SCc3cc(C)ccc3C)n(Cc3ccc(OC)cc3)c(=O)c2n1	-1.8%	-14.1%	12.1%	-6.5%	-4.6%	.
CNC(=S)NCCc1ccc(OC)c(OC)c1	-1.1%	-1.6%	0.2%	7.6%	-3.7%	?
CC(C)(C)c1nc(SCC(=O)Nc2nc3c(s2)CCCC3)c2ccccc2n1	0.3%	-22.3%	-4.5%	4.8%	-10.5%	-94.8*
COc1cccc(C(=O)NCCSc2c(-c3ccc(F)cc3)[nH]c3ccccc23)c1OC	-3.7%	5.01µM*[quencher]	9.3%	-7.6%	-12.7%	.
CCc1ccc(N2CC(C(=O)OCC(=O)NC3CCS(=O)(=O)C3)CC2=O)cc1 (stereo not drawn)	-3.8%	1.3%	-0.7%	-6.2%	0.3%	-100.0*
O=C(NCc1ccco1)c1cc(-c2ccccc2)nc2ccccc12	1.1%	-24.0%	-2.5%	-4.1%	-2.2%	-4.1
Brc1cccc(CNCc2cccs2)c1	-3.3%	-8.5%	-7.4%	-0.3%	-8.7%	-88.8*
CC(Sc1nnc(Nc2ccccc2)s1)C(=O)NC1CCCc2ccccc21 (stereo not drawn)	-22.7%	1.5%	-0.9%	5.4%	7.7%	?
COC(=O)c1ccccc1NC(=O)C1CCCN(S(=O)(=O)c2ccc(F)cc2)C1 (stereo not drawn)	0.9%	-21.1%	-23.6%	15.4%	-15.4%	-89.1*
CCCCCC(=O)N=Nc1c(O)[nH]c2ccc([N+](=O)[O-])cc12	-0.6%	-16.6%	-8.2%	3.4%	-11.4%	14.4
COc1ccc(-c2cc(C(=O)NC3=NCCS3)c3ccccc3n2)cc1OC	-8.4%	?	3.4%	-11.1%	-15.8%	.
COc1ccc(OC)c(NS(=O)(=O)c2ccc(N3CCCC3=O)cc2)c1	-0.1%	-11.0%	-4.0%	-11.3%	-11.0%	-83.3*
COc1cccc(C(=O)c2sc(Nc3ccc(F)c(Cl)c3)nc2N)c1	0.8%	?	4.1%	6.5%	0.1%	.
Cc1cccc(N2CCN(C3=NC(=O)C(=C4CCCCC4)S3)CC2)c1	1.2%	-15.2%	-1.8%	-10.8%	?	?
COc1ccccc1NC(=O)Nc1ccc(-n2ccc(C(F)(F)F)n2)cc1	-1.0%	14.1µM*[quencher]	-4.0%	?	?	.

Screening results (PubChem BioAssay)
